The values that follow come from PubChem BioAssay AID686979 (National Center for Advancing Translational Sciences (NCATS), 2013).

Each structure is given as a SMILES string. Hit rate of the full screen: of about 420,000 compounds, about 50,000 (12%) were called active. Where a call stands in place of a potency, no number is given. About 26% were inconclusive and are not listed. The call rests on the fitted dose curve; in most records, active means well fitted inhibition curve with a large enough effect; inconclusive means small, poorly fitted or top-dose-only effect; inactive means flat fitted curve, though single readings scatter. The full list was thinned out, with actives kept by preference.
Potency means the concentration at half of the fitted maximal effect.

This test can be described thus: qHTS for Inhibitors of human tyrosyl-DNA phosphodiesterase 1 (TDP1): qHTS in cells in presence of CPT. Further: nearly all actives have a fitted effect of over 55% in size. Conditions: chicken DT40 Tdp1-/-;hTDP1 cells + 20 nM CPT, ATP luminescence, 48 h; series mostly up to 46.2 µM. The gist of the method: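 Chicken DT40 Tdp1-/- cells stably complemented with human TDP1 were seeded at 400 cells/well in medium containing 20 nM camptothecin, exposed to pin-transferred compounds, and grown at 37 °C for at least 48 hr. Viability was read as ATP luminescence.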
For `Cc1ccn2c(=O)nc(SCC(=O)NCc3ccc4c(c3)OCO4)nc2c1`, the Potency result was “inactive”. On to `O=C(c1ccc(Cl)c(Cl)c1)N1CCCC1`, for which the Potency result is “inactive”.

With `Cc1ccccc1C(=O)N1CCN(c2ccc(NC(=O)c3cccs3)cc2)CC1`, the Potency was 18.4 µM (active).

On to `Cc1ccc(/C=N/NC(=O)CN2CCN(Cc3ccccc3)CC2)s1`, for which the Potency result is “inactive”. Take `CCN(c1ccccc1)S(=O)(=O)c1ccc(NC(=O)C(C)(C)C)cc1`: the Potency entry is “inactive”. For the molecule `COc1ccc(/C=C2\N=C3CCCN3C2=O)cc1`, the Potency entry is “inactive”. On to `Cc1noc(C)c1S(=O)(=O)N(CC(=O)Nc1ccc2c(c1)OCCO2)c1ccc(C(C)C)cc1`, for which the Potency is 20.6 µM (active). For the molecule `CCc1ccccc1NC1c2ccccc2C(=O)N1c1cccnc1` (configuration not stated), the Potency result was “inactive”.

Regarding `Cc1noc(C)c1S(=O)(=O)N(C)C[C@H]1Oc2ccc(NC(=O)C3CC3)cc2C(=O)N([C@H](C)CO)C[C@@H]1C`, the Potency entry is “inactive”. Turning to `Cc1cc(CNC(=O)C2CCC(=O)N(CCc3ccc(Cl)cc3)C2)no1` (configuration not stated), the Potency result was “inactive”. With `CNC(=S)N1CCN(c2ccccn2)CC1`, the Potency result is “inactive”. Turning to `O=C(CN(C(=O)CCC(=O)Nc1nccs1)c1ccc(F)cc1)NCc1ccc2c(c1)OCO2`, the Potency entry was “inactive”. With `CCOc1ccc(NC(=O)CCC(=O)NNC(=O)NC2CCCCC2)cc1`, the Potency result was “inactive”.

For `CCOC(=O)CC1(NC(=O)c2cc(COc3cncc(Cl)c3)on2)CCCCC1`, the Potency was 23.1 µM (active).

In the case of `CCCn1c(N)c(C(=O)CSc2nc3ccccc3c(=O)n2-c2ccc(OC)cc2)c(=O)[nH]c1=O`, the Potency entry was “inactive”. Regarding `Cc1ccc(-c2csc(-c3cc(C)on3)n2)cc1`, the Potency entry was “inactive”. `COc1ccc(OC)c(-c2csc(-c3c(N)c(C(=O)c4ccccc4)n4ccccc34)n2)c1`: the Potency entry is “inactive”.

Regarding `CCn1ccnc1CN(C)Cc1nc(-c2ccc3c(c2)OCO3)no1`, the Potency result is “inactive”. With `CCc1cc2cc(OC)ccc2nc1SCC(=O)Nc1cc(OC)c(OC)cc1C(=O)O`, the Potency entry was “inactive”. In the case of `CCCc1nc2ccccc2c(C(=O)OCc2nnc(-c3cc(OC)c(OC)c(OC)c3)o2)c1CC`, the Potency was 16.4 µM (active). As for `CCCCN1CC(CO)Oc2cccc(F)c2S1(=O)=O` (configuration not stated), the Potency result was “inactive”. As for `CC1Cc2cc(S(=O)(=O)CCC(=O)NCc3ccc(Cl)cc3)ccc2N1C(=O)C1CC1` (configuration not stated), the figure is 3.66 µM (active); as for `O=C(Cc1ccc(F)cc1)N1CCN=C1SCc1cccc([N+](=O)[O-])c1`, “inactive”. Take `O=C(Nc1cccc(C(=O)N2CCCC2)c1)c1ccccc1`: the Potency result is “inactive”.

Consider `CC(C)=CCC/C(C)=C/CC/C(C)=C/CC/C(C)=C/CO`, for which the Potency entry was “inactive”.

Take `O=C(OCC(=O)N1CCN(c2ccccc2)CC1)c1ccc([N+](=O)[O-])s1`: the Potency was 10.3 µM (active). On to `c1ccc2c(c1)OC1OC2Oc2ccccc21`, for which the Potency result was “inactive”. `COCCNC(=S)N1CCN(C)CC1`: the Potency result was “inactive”.

As to `CCc1ccc(CN2C(=O)c3ccccc3C2C(=O)NCC2CCCO2)cc1` (configuration not stated), the Potency result is “inactive”.

In the case of `CCC(=O)N1CCc2cc(Br)cc(S(=O)(=O)NCc3ccc(Cl)cc3)c21`, the Potency result was “inactive”. With `COc1cc(CNC2CCCC2)c(Br)cc1OCc1ccccc1`, the Potency is 20.6 µM (active).

`COc1ccc(C)cc1S(=O)(=O)N(CC(=O)Nc1cccc([N+](=O)[O-])c1)c1ccc(C)cc1`: the Potency was 18.4 µM (active).
